RORg inh = ROR gamma (mouse) transcription inhibition; Potency, µM (titrated, usually from 53.6 µM), without a hit: at the top dose activity change, negative = inhibition, hits mostly inhibitors; P51450; AID 2551; Drosophila S2 Gal4-RORgamma UAS-luciferase reporter, 20 h; hit rate 5.4% among 310,000; note: potency is the fitted concentration of half-maximal effect; % is set by controls: 0 for no effect and ±100 for the full control effect; nearly all actives have a fitted effect of over 60% in size
Target sequence (P51450 whole entry, looked up, the tested form may be a part): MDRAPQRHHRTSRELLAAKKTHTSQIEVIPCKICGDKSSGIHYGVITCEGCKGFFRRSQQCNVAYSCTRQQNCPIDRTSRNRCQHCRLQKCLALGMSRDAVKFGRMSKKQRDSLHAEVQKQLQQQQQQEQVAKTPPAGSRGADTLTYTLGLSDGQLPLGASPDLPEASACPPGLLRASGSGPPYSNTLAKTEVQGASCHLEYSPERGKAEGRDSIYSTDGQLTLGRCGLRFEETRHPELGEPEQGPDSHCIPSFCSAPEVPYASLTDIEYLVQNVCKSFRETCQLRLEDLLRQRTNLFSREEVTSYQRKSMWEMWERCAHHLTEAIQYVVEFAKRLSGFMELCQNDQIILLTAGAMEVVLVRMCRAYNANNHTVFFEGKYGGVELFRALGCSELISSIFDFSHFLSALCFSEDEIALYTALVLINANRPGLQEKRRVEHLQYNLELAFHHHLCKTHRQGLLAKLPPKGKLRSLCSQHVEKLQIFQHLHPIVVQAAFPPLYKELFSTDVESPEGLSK
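A Gal4/UAS one-hybrid system in insect cells: metallothionein-promoter Gal4–ROR gamma fusion plus Photinus luciferase reporter. Copper sulfate 700 uM final, 20 hr ambient incubation, luminescent detection after 10 min with reagent.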
Giardia kill = kills Giardia lamblia. AID 540267. activity change, % at 7.66 µM, hits read low. Giardia lamblia trophozoite viability. hit rate 0.15% among 340,000; in the data active = activity change below about -80%; inconclusive = between about -30% and that limit;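 note: parasites exposed to compound for two days anaerobically before the ATP read; % is set by controls: 0 for no effect and ±100 for the full control effect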
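Media and compound were dispensed first, then trophozoites at 100 cells/well; plates sat 48 hrs at 37 deg C without oxygen before ATP luminescence reagent was added and read after 15-30 min at room temperature.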
VP16 counter = Gal4-VP16 reporter inhibition counter-screen. Drosophila S2 Gal4-VP16 UAS-luciferase, luminescence, 20 h. Potency, µM (titrated, usually from 53.6 µM), for the others: at the top dose activity, negative = inhibition, most hits filed as inhibitors. hit rate 3.5% among 310,000;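 note: Gal4-VP16 expression switched on by copper sulfate through the metallothionein promoter; potency is the fitted concentration of half-maximal effect; % is set by controls: 0 for no effect and ±100 for the full control effect; nearly all actives have a fitted effect of over 50% in size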
p53 reactivator = re-activators of mutant p53. hit rate 0.063% among 320,000. H1299 p53-A138V BP100-luciferase reporter, luminescence, 24 h. AID 504706. Potency, µM (top dose mostly 92.2 µM), inactives show top-dose activity change, positive = activation, most hits filed as activators; note: potency is the fitted concentration of half-maximal effect; % of control where 0% means no effect; nearly all actives have a fitted effect of over 45% in size
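p53-null H1299 cells stably carrying temperature-sensitive p53-A138V and a BP100-luciferase reporter were pinned with compounds (4-point, 1:5 series) and held 24 hrs at 37 deg C. Luminescence was read 10 min after detection reagent.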
ELG1 repair inh = blocks ELG1-dependent DNA repair in HEK293T cells. Potency, µM (titrated, usually from 46.1 µM), for the others: at the top dose activity change, negative = inhibition, hits mostly inhibitors. AID 504467. HEK293T ELG1-luciferase reporter, luminescence, 16 h; DNA damage induced by 5-fluorouridine. hit rate 2.3% among 330,000; note: potency is the fitted concentration of half-maximal effect; % is set by controls: 0 for no effect and ±100 for the full control effect; nearly all actives have a fitted effect of over 55% in size
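5-Fluorouridine DNA damage + compound/DMSO, 2,000 cells/well, 16 h, 37 °C/5% CO2. ONE-Glo, 30 min RT, luminescence. Readout = decrease in reporter signal.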
BRCA1 expr up = increases BRCA1 expression; Potency, µM (doses to about 46.1 µM), for the others: at the highest dose activation, hits mostly activators; AID 624202; MCF7-BRCA1-FFLuc reporter, luminescence, 48 h; response scale: scaled: vehicle 0%, 10 µM genistein 100%; hit rate 1.1% among 380,000; note: potency is the fitted concentration of half-maximal effect; nearly all actives have a fitted effect of over 80% in size
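Compounds are tested at multiple concentrations on MCF7 BRCA1-luciferase reporter cells seeded at 2000 per well; after 48 h, a single luminescence end-point is taken and curves fitted to the normalized data.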
* marks the source's active call; other numbers are inactive results; u = inconclusive; x = no result given; [ ] = remark or other dose. Hits are enriched below; roughly 7.6% of the tested compounds scored in any of these assays. Unless noted, calls come from the whole dose curve; as a rule, active = well fitted curve in the direction sought with a large enough effect; inconclusive = small, poorly fitted or top-dose-only effect, or another doubt; inactive = no such curve, though single readings can be large; an effect the other way counts as inactive or inconclusive.

SMILES	RORg inh	Giardia kill	VP16 counter	p53 reactivator	ELG1 repair inh	BRCA1 expr up
COc1ccc(NC(=O)CN2C(=O)COc3ccc(C)cc32)c(OC)c1	-2%[1.91 µM]	-4	6%	x	-4%	-10%
COc1ccc(OC)c(-c2csc(NC(=O)c3ccc(OCC4CCCO4)cc3)n2)c1 (stereo not given)	12%	-22	-12%	u	6.5µM*	-4%
COCCCNC(=O)CN(CCc1ccccc1)S(=O)(=O)c1ccc(C)cc1	27%	3	u	-7%	-17%	-8%
CCOC(=O)c1sc2nc(CSc3ccccc3)nc(N3CCC(C(N)=O)CC3)c2c1C	39%	-1	4%	-12%	18µM*	-87%
CCC(C)C(NC(=O)C(Cc1ccc(O)cc1)NC(=O)C(N)C(C)C)C(=O)NC(Cc1cnc[nH]1)C(=O)N1CCCC1C(=O)NC(Cc1ccccc1)C(=O)O (stereo not given)	-1%	x	-6%	x	x	x
O=C(CSc1nnc(C2COc3ccccc3O2)o1)Nc1nccs1 (stereo not given)	u	-14	22µM*	3%	4%	9%
COc1ccc(CC(=O)NNC(=O)CN(C)S(=O)(=O)c2ccc(Cl)cc2)cc1OC	x	8	x	6%	-5%	-8%
CCC(=O)c1ccc(OCCSc2ncccn2)cc1	11µM*	-13	-6%	17%	u	u
CN1C(=O)[C@H]2[C@@H](c3ccc(C(F)(F)F)cc3)N[C@]3(CCCN(Cc4ccc(Br)cc4)C3=O)[C@H]2C1=O	x	x	x	x	x	-32%
CCCN(CCC)Cc1c(C(=O)N/N=C/C(C)=C\c2ccco2)nnn1-c1nonc1N	u	4	u	7%	21µM*	-65%
O=C(NC(=S)NCC1CCCO1)c1ccc(Cl)cc1 (stereo not given)	11µM*	-5	u	u	u	u
CC(C)C1/C(=N/O)CC(c2ccccc2)NC1c1ccccc1 (stereo not given)	9%	-10	2%	-5%	16µM*	-12%
Cc1ccc(Cc2cnc(NC(=O)/C(C#N)=C/c3ccc(-c4ccc([N+](=O)[O-])cc4)o3)s2)cc1	2.2µM*	2	0%	2%	18%	-23%
CCN(CC)S(=O)(=O)c1cc(OC)c(C)cc1C	-24%	-8	2%	-1%	-13%	1%
CCOc1cccc(/C=N/NC(=O)c2ccc3c(c2)OCCO3)c1O	0.4µM*	-2	0.63µM*	u	u	-10%
COc1ccc(OC)c(/C(O)=C/C(=O)C(=O)Nc2cc(C)ccc2OC)c1	3.5µM*	0	11µM*	2%	-13%	-7%
Cc1ccc(N2C(=O)c3[nH]nc(-c4ccc(Cl)cc4)c3C2c2ccc(F)cc2)cc1 (stereo not given)	x	x	x	x	x	-75%
C=CCNC(=S)NCc1ccccc1	16%	5	-12%	-3%	-8%	-1%
COc1ccc(C(=O)/C=C/c2ccc(OC)c(O)c2)c(F)c1	10µM*	-1	u	u	u	-22%
FC(F)(F)c1cc(Nc2ccccc2)nc(-c2ccccn2)n1	2µM*	-18	4.5µM*	-4%	-13%	4%
COc1ccc(/C(C)=N/NC(=O)c2ccncc2)cc1	-18%	3	-8%	8%	13%	34%
CCOc1ccccc1NC(=O)Cn1c(=O)c(OCC)nc2cnccc21	0%	7	-3%	1%	1%	-7%
Cc1ccccc1Nc1nc2ccccc2n1C(C)C	10µM*	-1	-4%	2%	-1%	3%
COc1ccc(-n2cc(-c3ccc(C)cc3)[n+]3c2SCC3)cc1	-22%	20	7.9µM*	-4%	u	-85%
COc1ccc(/C=N/N=C2/NC(=O)C(CC(=O)O)S2)cc1OCc1ccccc1Cl (stereo not given)	23%	5	-4%	-2%	-3%	-5%
SMILES	RORg inh	Giardia kill	VP16 counter	p53 reactivator	ELG1 repair inh	BRCA1 expr up
COc1ccc(-c2cc3nc(C)cc(-c4ccc(OC)cc4)n3n2)cc1	8%	19	1%	13%	1%	-22%
Cc1ccc(NC(=O)COC(=O)c2ccc(CN3CCCC3=O)cc2)cc1C	x	2	x	0%	1%	0%
OC(c1ccccc1)C(Nc1ccccn1)c1ccccc1 (stereo not given)	x	-14	x	x	x	2%
Cc1cccc(NC(=O)CSc2nnc(-c3ccco3)n2CC2CCCO2)n1 (stereo not given)	1%	16	-15%	-3%	5%	-1%
COc1cc(/C=N/NC(=O)c2cccc(N3CCCC3=O)c2)ccc1O	-39%	-3	-28%	3%	28%	8%
Cc1ccc(N2CN(Cc3cccnc3)CNC2=S)cc1	-11%	10	-12%	-4%	9%	2%
CCCCNCc1cc(OCC)c(OCC(N)=O)cc1Br	-6%	7	0%	0%	0%	-1%
COc1cc(Br)c(-c2sc(Nc3ccccc3)n[n+]2-c2ccc(F)cc2)cc1OC	6.3µM*	17	-20%	7%	0%	-32%
CCOc1ccc(S(=O)(=O)N2CCCCC2)cc1NC(=O)C1CCCC1	x	x	x	x	x	0%
Cc1ccc(C(=O)c2cn(Cc3ccc(F)cc3)c3nc(C)ccc3c2=O)cc1	x	x	x	x	x	-6%
CCCCc1ccc(NC(=O)COC(=O)c2ccccc2OCC(=O)Nc2ccc(Br)cc2)cc1	x	x	x	x	x	0%
O=c1c2c3c(sc2nc2n1CCCCC2)CCCC3	32%	6	-1%	u	u	4.5µM*
Cc1cc(C)n(CCN(C)C(=O)CCc2nnc(CCC3CCCCC3)o2)n1	4%	-27	-2%	14%	u	11µM*
COc1cccc(C(=O)C2CCCN(C(=O)c3cccc(C#CC(C)(C)O)c3)C2)c1 (stereo not given)	29%	2	7%	-2%	16µM*	0%
CCOC(=O)c1c(C)n(-c2ccc(C)cc2)c2ccc(OCC(O)CNCCCO)cc12 (stereo not given)	7.1µM*	-6	u	10%	12%	-86%
C/C(=N\N=C(N)N)c1ccc(Cl)c(Cl)c1	16%	-7	7%	5%	-1%	-65%
COc1ccc(-c2nc3ccc(C)cn3c2Nc2ccc3c(c2)OCO3)cc1	x	x	x	x	x	20%
Cc1ccc(Cl)cc1Nc1nc(-c2sc(NC(=O)c3ccco3)nc2C)cs1	6%	7	-5%	3%	8.2µM*	-81%
CCCOc1ccc(C(=O)NNC(=S)NC(=O)c2cc(-c3ccccc3)nc3ccccc23)cc1	7.1µM*	-6	-18%	-2%	-3%	-11%
O=C(NCC1CC1)C1CCCN(S(=O)(=O)c2ccc(-n3cnnn3)cc2)C1 (stereo not given)	-16%	11	2%	-1%	-3%	6%
CCCCCCCCCCCCCCCC[n+]1ccc(/C=N/O)cc1	u	-29	7.1µM*	-4%	u	-74%
COC(=O)c1c(-c2cccc3ccccc23)csc1NC(=O)Cc1ccc(OC)c(OC)c1	4%	11	-22%	0%	21µM*	-61%

Screening results from PubChem.
